Screen size: about 1,300 compounds; about 240 (18%) were called active. About 8% were inconclusive and are not listed. The list is a sample of the results. Potency and affinity values are given separately. A number with no mark means an inactive call. The rule behind the calls is not given here.
Assay: toxicity to human hepatoma HepG2 cells – cell-based, cherry-picked samples, cytotoxicity control, dose response (AID 1159577);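 note: 0% = neutral control wells and -100% = positive control wells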
Settings: HepG2 cytotoxicity counterscreen, plate reader; series mostly up to 19.5 µM; activity change, negative = cytotoxicity: at the top concentration

SMILES | activity change, negative = cytotoxicity
O=C(Nc1ccccc1)N1CCCCN2[C@H](CO)[C@H](c3ccc(C#Cc4cccnc4)cc3)[C@@H]2C1 | -11.5%
COc1cccc(CN2CCCCN3[C@H](CO)[C@@H](c4ccc(C#Cc5cccnc5)cc4)[C@@H]3C2)c1 | -16.5%
COc1ccc(NC(=O)N2CCCCN3[C@H](CO)[C@H](c4ccc(C#Cc5ccccn5)cc4)[C@@H]3C2)cc1 | -5.37%
C[C@@H]1CN([C@H](C)CO)C(=O)c2c(c3ccccc3n2C)-c2ccccc2CO[C@@H]1CN(C)C(=O)[C@H](C)c1ccccc1 | -3.8%
C[C@@H]1CN([C@H](C)CO)C(=O)c2ccccc2-c2ccccc2CO[C@H]1CN(C)C(=O)Nc1cccc(Cl)c1Cl | -0.614% [at 21 µM]
C[C@H](CO)N1C[C@H](C)[C@H](CN(C)Cc2ccc(Oc3ccccc3)cc2)Oc2c(NC(=O)c3nc4ccccc4s3)cccc2C1=O | 11.9%
C[C@H](CO)N1C[C@H](C)[C@H](CN(C)S(=O)(=O)c2cccs2)Oc2ccc(NC(=O)Cc3cn(C)c4ccccc34)cc2C1=O | -0.395%
COc1ccc(C#Cc2ccc3c(c2)O[C@H](CN(C)S(=O)(=O)c2ccccc2F)[C@@H](C)CN([C@H](C)CO)S3(=O)=O)cc1 | 0.364%
CC(C)(C)[S@@](=O)N1Cc2cc(C(=O)NCCN3CCCC3)nc(-c3cccc(-c4ccc(C#N)cc4)c3)c2[C@H]1CCO | -19.4% [at 21 µM]
COCC(=O)Nc1ccc2c(c1)C(=O)N(C)C[C@H](OC)[C@H](C)CN(Cc1cc(F)ccc1F)[C@@H](C)CO2 | 15.5%
COc1ccccc1CNC(=O)C[C@H]1C[C@H]2c3cc(NC(=O)Cc4ccncc4)ccc3O[C@H]2[C@H](CO)O1 | -27.4%
C[C@H](CO)N1C[C@H](C)[C@H](CN(C)S(=O)(=O)c2ccc(C(F)(F)F)cc2)OCc2ccccc2-c2c(n(C)c3ccccc23)C1=O | -5.43%
C[C@H]1CN([C@@H](C)CO)C(=O)c2c(c3ccccc3n2C)-c2ccccc2CO[C@@H]1CN(C)C(=O)Cc1ccccc1 | 8.45% [at 21 µM]
C[C@H](CO)N1C[C@H](C)[C@@H](CN(C)Cc2ccc(-c3ccccc3)cc2)OCc2ccccc2-c2c(n(C)c3ccccc23)C1=O | -24%
C[C@@H]1CN([C@@H](C)CO)C(=O)c2c(c3ccccc3n2C)-c2ccccc2CO[C@H]1CN(C)C(=O)Nc1ccccc1C(F)(F)F | -28.3% [at 21 µM]
C[C@H]1CN([C@@H](C)CO)C(=O)c2c(c3ccccc3n2C)-c2ccccc2CO[C@@H]1CN(C)C(=O)Nc1cccc(C(F)(F)F)c1 | 2.5% [at 21 µM]
C[C@H]1CN([C@@H](C)CO)C(=O)c2c(c3ccccc3n2C)-c2ccccc2CO[C@@H]1CN(C)Cc1ccc(-c2ccccc2)cc1 | -16.6%

SMILES | activity change, negative = cytotoxicity
COc1ccc(S(=O)(=O)N2CCC3(CC2)CN(Cc2ccncc2)[C@@H](CO)c2[nH]c4cc(OC)ccc4c23)cc1 | -20.5%
COc1ccccc1NC(=O)Nc1ccc2c(c1)OC[C@@H](C)N(Cc1ccccc1Cl)C[C@@H](C)[C@H](OC)CN(C)C2=O | -3.52%
CCCN(C)C[C@@H]1Oc2cc(C#Cc3cccnc3)ccc2S(=O)(=O)N([C@@H](C)CO)C[C@H]1C | 10.7%
COc1ccc2c3c([nH]c2c1)[C@H](CO)N(Cc1cc(F)ccc1F)CC31CCN(C(=O)C2CCC2)CC1 | 8.9%
C[C@H](CO)N1C[C@H](C)[C@H](CN(C)C(=O)NC2CCCCC2)OCc2ccccc2-c2c(n(C)c3ccccc23)C1=O | 8.48%
CO[C@H]1CN(C)C(=O)c2cc(NC(=O)c3ccccc3F)ccc2OC[C@H](C)N(C(=O)c2ccccc2F)C[C@H]1C | -15.7%
CCC(=O)N1CC2(C1)CN(Cc1cccc(Cl)c1)[C@H](CO)c1c2c2ccc(OC)cc2n1C | 0.885% [at 21 µM]
N#C[C@@H]1[C@H](c2ccccc2-c2ccccc2F)[C@H](CO)N1C(=O)C1CCOCC1 | -0.432%
N#C[C@@H]1[C@@H](c2ccccc2C2=CCCC2)[C@@H](CO)N1C(=O)NC1CCCC1 | 1.93%
CN(C)C(=O)c1cccc(-c2cccc(-c3nc(C(=O)NC4CCCCC4)cc4c3[C@@H](CCO)N([S@](=O)C(C)(C)C)C4)c2)c1 | -15.1% [at 21 µM]
COc1cccc(CNC(=O)c2cc3c(c(-c4cccc(-c5ccncc5)c4)n2)[C@H](CCO)N([S@@](=O)C(C)(C)C)C3)c1 | 15.6%
CC(C)(C)S(=O)N1Cc2cc(C(=O)NCc3ccc(Oc4ccccc4)cc3)nc(-c3cccc(-c4cccc(F)c4)c3)c2[C@@H]1CCO (stereo partly drawn) | 6.7%
COc1cccc(-c2cccc(-c3nc(C(=O)NCc4ccc(Oc5ccccc5)cc4)cc4c3[C@@H](CCO)N(S(=O)C(C)(C)C)C4)c2)c1 (stereo partly drawn) | 17.5%
C[C@H]1CN([C@@H](C)CO)C(=O)c2c(c3ccccc3n2C)-c2ccccc2CO[C@H]1CN(C)S(=O)(=O)c1ccc(C(F)(F)F)cc1 | -0.676% [at 21 µM]
COCC(=O)N1[C@H](C#N)[C@@H](c2ccccc2-c2ccccc2)[C@H]1CO | -10.6%
COc1ccc2c3c(n(C)c2c1)[C@@H](CO)N(C(=O)c1ccc(F)cc1)CC31CN(C(=O)Nc2ccc(F)cc2)C1 | 25.7%
